From ChEMBL document CHEMBL4888484, “Replenishing the malaria drug discovery pipeline: Screening and hit evaluation of the MMV Hit Generation Library 1 (HGL1) against asexual blood stage Plasmodium falciparum ,using a nano luciferase reporter read-out” (2022)
The campaign covered roughly 4,800 compounds. About 420 (8.8%) showed an effect of 50% or more. Only a selection was taken, and strong results are over-represented in it overall.

test system: Plasmodium falciparum; experiment: Confirmatory screen in NF54 nanoGlo assay, in single point, at 2uM, 72h; assay type: functional, Erythrocyte; settings: timepoint 72 hour

Compound	% Inhibition [%]
CC(C)c1cc(C(=O)N2CC3CC4CC3C2C4O)n[nH]1 (stereo not given)	1
CC(C)C(=O)N1CC[C@H](CC(=O)NCc2ccncc2)C1	0
Cc1c(-c2nn(-c3nc(C4CC4)cc(C(F)(F)F)n3)c(-c3cnn(C)c3C)c2Cl)cnn1C	69
CNC(=O)[C@@H](NC(=O)CNC(=O)c1ccc(Cl)cc1)C(C)(C)C	-11
O=C(OCc1ccc(C(F)(F)F)nc1)c1ccc(C(F)(F)F)nc1	7
COc1ccc(CN2CCC(C(=O)NCCCN3CCOCC3)CC2)c(OC)c1	4
O=C(NC1CCCCC1)c1cc2c(Cl)ccc3c2n1CCO3	-10
COc1cccc(CNC(=O)CCC(=O)N(c2ccccc2)c2ccccc2)c1	7
CCCN(Cc1c(C)nn(-c2ccccc2)c1N1CCN(CC)CC1)S(=O)(=O)c1ccc(C)cc1	-5
COC(=O)CN(C(C)C)S(=O)(=O)c1cc(Cl)cc(Cl)c1	3
CC(=O)N1CCCN(S(=O)(=O)Cc2ccccc2Cl)CCNC(=O)[C@@H]2CCC[C@@H]21	0
COc1ccnc(CN2CC[C@](C)(O)[C@H](O)C2)c1	-2
Cc1ccc(OCc2cccc(-c3nc4c5cn[nH]c5ncn4n3)c2)c(C)c1	-7
CC1(C)C(=O)NCCN1C(=O)c1cccc2ccccc12	5
C[C@@H](CNc1nc(-c2ccccc2)nc2nc(-c3ccc(Cl)cc3)oc12)N1CCCCC1	60
Cc1cccc(C)c1NC(=O)C1CCN(S(=O)(=O)c2c(C)nn(-c3ccccc3)c2C)CC1	-6
C[C@@](CO)(NC(=O)Nc1cc(-c2ccco2)ccc1F)C1CC1	-4
Cc1ccc(Cl)c(OCn2ccc(C(=O)Nc3ccc(Br)cn3)n2)c1	-16
COc1ccccc1CNC(=O)c1cn(CC2(O)CCN(Cc3ccccc3)CC2)nn1	-3
CN(C)CCCNCc1ccc(Cl)cc1Cl	-3
COCc1cc(=O)n(CC(=O)NCc2ccccc2Cl)c(N2CCCC2)n1	-11
O=C(c1ccc(O)cc1)C1CCN(C[C@H](O)C(F)(F)F)CC1	5
Cc1ccc(S(=O)(=O)Nc2cc3nc4ccccc4nc3n2CCc2ccccc2)cc1	100
CC1CC(C)CC2(C1)NC(=O)N(CCC1OCCO1)C2=O (stereo not given)	-1
COc1ccccc1C(=O)Nc1ccc(N2CCCN(C)CC2)cc1C(=O)O	-12

Compound	% Inhibition [%]
COc1cccc(C(=O)N2CCC3(CC2)C[C@@H](OCc2ccccc2)CCO3)c1	-3
CC(C)CC(=O)N=c1nc(S)ss1	-4
O=C(Nc1ccncc1)c1ccc2ccccc2n1	0
O=C(Cn1cccc1-c1nc(-c2ccc(F)c(Br)c2)no1)N1CCc2ccccc2C1	1
CCc1ncoc1C(=O)NCC(F)(F)c1cc(F)cc(F)c1	-10
COc1cc(C(=O)Nc2scnc2C)cc(OC)c1OC	-1
CCOCCCNC(=O)c1ccc(-c2ccc3c(c2)CCN3C(C)=O)cc1	-2
Cc1cc(NC(=O)C(=O)Nc2cnn(CCC(C)C)c2C)n(C)n1	-7
CN1CCc2ncnc(Nc3ccc4nc(N5CCCC5)sc4c3)c2C1	2
CC1CCN(c2nccnc2Oc2ccc(C(=O)NCc3ccccc3Cl)cc2)CC1	59
CCn1ccc([C@H](C)NC(=O)c2cc(C)c(C)s2)n1	-6
CCOC(=O)CNc1ccc(F)c(Cl)c1	-6
CCOc1cc(CNCCCn2ccnc2)ccc1OCc1ccccc1	21
COC(=O)C1(CNC(=O)C2CCC2)CCCCC1	1
COc1ccc2oc(-c3ccc(CNC(=O)c4ccc(C)cc4)cc3)nc2c1	-3
N#CC1(C#N)C(c2ccc(Cl)cc2)C1(C#N)C#N	11
COc1ccccc1Nc1c(-c2cccs2)nc2ccccn12	-2
CCn1ccnc1C(=O)Nc1ccc(OC)nc1	-6
O=C(C[C@H]1CCCN1c1ccnc(C2CC2)n1)c1ccco1	3
O=C(COc1ccccc1Cl)Nc1ccc(C2(c3ccc(NC(=O)COc4ccccc4Cl)cc3)c3ccccc3-c3ccccc32)cc1	0
COc1ccc(C(=O)C[n+]2nc(CNc3ccc(Br)cc3)n3c2CCCCC3)cc1	84
C[C@@H]1CN(C[C@@H]2CN(CCOCc3ccccc3)C[C@@H]2CO)C[C@H](C)O1	-5
CC(=O)Nc1ccc(NC(=O)CN2CCCN(c3cncc(F)c3)CC2)cc1	-1
Oc1c(-n2cncn2)cnc2ncnn12	-7
COc1ccc(-c2c(-c3cccc(OC)c3)[nH]c3c2c(=O)[nH]c(=O)n3C)cc1	74

Compound	% Inhibition [%]
O=c1cc(N2CCN(C3CCCC3)CC2)cnn1Cc1ccccc1	-13
COc1cc(OC)c(OC)cc1CNC(C)C	-2
CCC1CN2CCCC2CN1C(=O)Nc1nc2ccccc2s1 (stereo not given)	-1
CC(C)c1ncsc1C(=O)NC(C)(C)C(=O)NCC1CCCC1	-13
O=C1CCN(C(=O)C2(c3cccc(Cl)c3)CCCC2)CCN1	2
CS(=O)(=O)N1CCC[C@H](Cn2nnnc2C=Cc2ccccc2)C1	8
Oc1cc(CC[C@H]2CCCCN2)cc(-c2cnc3ccccc3n2)c1	73
COc1cc2c(cc1OC)CN(c1noc(-c3ccccc3)n1)CC2	-5
CNC(=O)CNC(=O)c1cccc(Cl)c1	-1
COc1ccc(S(=O)(=O)N(C2CCCCC2)C2CCCCC2)cc1	-11
Cc1ccsc1-c1noc([C@@H]2COCCN2C)n1	-7
COc1nccnc1N(C(C)=O)S(=O)(=O)c1ccc(NC(C)=O)cc1	-13
CC[C@@H](CO)NCc1cccc(OC)c1OCC(=O)NC(C)(C)C	-8
CCCc1nc(N2CCCN(C(=O)C3CCCCC3)CC2)c2c(C)nn(-c3ccccc3)c2n1	0
Oc1ccc2cc(CN3CCC[C@H](CN4CCCC4)C3)ccc2c1	17
CC1=CC(=[N+](CCO)CCO)C=C/C1=C(\c1ccc(N(CCO)CCO)cc1C)c1ccccc1Cl	91
CCc1nnc2ccc(S(=O)(=O)Nc3cc(F)cc(F)c3)cn12	-5
Cc1ccc(S(=O)(=O)N2CC[C@H](CC(=O)NCc3ccccc3)C2)c(C)c1	-17
CC(C)(C)OC(=O)N1CCCC(C(O)C(F)(F)F)C1 (stereo not given)	6
CCCN1C(=O)c2ccccc2N2C(=O)CC[C@@]12C(=O)Nc1ccc(OC)cc1	92
Cc1cc(-c2ccco2)cc(Cl)c1N	-1
COC[C@@H](C)CNc1nc(C)cc(C)n1	-3
Cc1nonc1N(Cc1ccc(Cl)cc1Cl)S(=O)(=O)c1ccccc1	-22
Cc1ccccc1[C@H]1CCN(c2ccc(NC(=O)c3ccc(Cl)cc3)c(C(=O)O)c2)C1	-11
CCC(=O)N(Cc1ccc(-c2ccc(Cl)cc2)o1)[C@H]1CCS(=O)(=O)C1	38

Compound	% Inhibition [%]
O=C(Nc1ccccc1Cl)N1CCC(N2CCc3sccc3C2)CC1	37
O=C(C[C@@]1(O)C(=O)N(Cc2ccc(Cl)cc2Cl)c2ccccc21)c1ccccn1	-10
COc1ccc(CCNC(=O)c2cc3n(n2)CCN(Cc2cccc(F)c2)C3=O)cc1OC	17
CCN(C(C)=O)c1ccc(Cl)cc1F	-13
c1ccc(-c2noc(-c3ccc(NC4CCCCC4)nn3)n2)cc1	55
COc1ccc(C(=O)N2CC[C@H](c3nc(C4CCOCC4)no3)C2)cc1OC	2
Cc1nn(C)c(Cl)c1CNCc1ccc(N2CCCCC2)nc1	-10
O=C(NCCN1CCCC1)c1ccc2nc(-c3ccc(Cl)cc3)cn2c1	18
CC(C)c1nc(C(=O)Nc2ccccc2CN2CCNC2=O)cs1	3
CC[C@H]1Cn2c(C(=O)NCc3ccc4c(c3)OCO4)cc3c(Cl)ccc(c32)O1	-11
O=C(CCn1nc(-c2ccc3c(c2)OCO3)ccc1=O)NC1CCCCC1	-10
Cc1ccc(-c2n[nH]c(NC(=O)Nc3ccc(F)c(S(=O)(=O)NC4CC4)c3)c2C)o1	-9
COc1cccc(-c2nc3n(c2C(=O)Nc2cccc(Cl)c2)CCS3(=O)=O)c1	-3
CCOc1cc(-c2cc(-c3ccccc3O)nc3ccc4ccccc4c23)cc(Br)c1O	91
Cc1ccc(C(=O)OCC(=O)Nc2ccc3c(c2)OCO3)cn1	-2
Cn1c(N)c(S(=O)(=O)N2CCN(c3ccccc3Cl)CC2)c(=O)n(C)c1=O	61
CCNC(=O)C1Cc2ccc(OC)cc2N2CCN(c3ccc(OC)cc3)CC12 (stereo not given)	2
Oc1nc(-c2cccc(C(F)(F)F)c2)sc1-c1ccccc1	0
CCOc1ccccc1NC(=O)Cc1c(C)nc2nc(-c3cccnc3)nn2c1C	0
O=C(Cn1nnc2ccccc21)N(Cc1ccccc1)C1(C(=O)Nc2ccc3c(c2)OCO3)CCCCC1	23
COc1ccc(-c2cc(-c3ccccc3)nc(N3CCC(C)CC3)n2)cc1	50
COc1ccc(COC(=O)c2cccnc2C)cn1	-9
Cc1ccc(C(=O)C[n+]2cc(-c3ccc(-c4ccccc4)cc3)n(C)c2N)cc1	4
CC[C@@H](CCNS(=O)(=O)c1cn(C(F)F)nc1C)n1ccc(C(F)(F)F)n1	-8
c1ccc(Cn2ncc3cc(-c4nc(C5CC5)no4)cnc32)cc1	3
